# According to PubChem BioAssay (EPA / NIEHS):
# Records with an inconclusive call do not appear. Calls of active or inactive are those of the source. Rule for the calls, unless noted: active = hit-call score of the fitted dose curve at least 0.9, where 1 is the maximum; inactive = score below 0.9.
# Key:
# [1] = target: human Beta-secretase (BACE), BACE1 (gene 23621) (UniProt P56817); experiment: NVS_ENZ_hBACE: NovaScreen (NVS) Enzymatic Assay for human Beta-secretase (BACE) (AID 2283140; active = hit-call score of the fitted dose curve at least 0.9, where 1 is the maximum;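 note: hits are inhibitors that reduce fluorescent substrate signal versus DMSO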)
# Sequence of human Beta-secretase (BACE), BACE1 (gene 23621) (P56817 whole entry, looked up): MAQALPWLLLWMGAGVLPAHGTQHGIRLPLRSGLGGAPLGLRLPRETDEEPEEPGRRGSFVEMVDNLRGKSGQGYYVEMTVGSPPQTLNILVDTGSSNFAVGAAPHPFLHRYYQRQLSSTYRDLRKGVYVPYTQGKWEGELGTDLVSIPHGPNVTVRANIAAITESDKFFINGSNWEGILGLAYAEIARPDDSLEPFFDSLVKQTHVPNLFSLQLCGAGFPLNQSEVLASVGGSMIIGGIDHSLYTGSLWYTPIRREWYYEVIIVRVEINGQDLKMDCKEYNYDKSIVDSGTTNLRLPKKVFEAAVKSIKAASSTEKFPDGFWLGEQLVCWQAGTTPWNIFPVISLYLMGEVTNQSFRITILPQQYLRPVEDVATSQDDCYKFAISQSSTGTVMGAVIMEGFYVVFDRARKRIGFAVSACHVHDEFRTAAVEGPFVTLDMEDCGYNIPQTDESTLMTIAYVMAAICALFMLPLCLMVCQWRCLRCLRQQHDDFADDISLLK
# In short: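 Compounds were first tested in duplicate at 25 uM, then actives in concentration series, against recombinant BACE1 from SF9 cells. Enzyme activity was measured by fluorescence intensity 1 hour after dosing, with DMSO as negative control.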
# [2] = target: human Dual Specificity Protein Phosphatase 3 (DUSP3), DUSP3 (gene 1845) (UniProt P51452); experiment: NVS_ENZ_hDUSP3: NovaScreen (NVS) Enzymatic Assay for human Dual Specificity Protein Phosphatase 3 (DUSP3) (AID 2283152; active = hit-call score of the fitted dose curve at least 0.9, where 1 is the maximum;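 note: phosphatase activity of recombinant human DUSP3 on a fluorogenic substrate without cells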)
# Sequence of human Dual Specificity Protein Phosphatase 3 (DUSP3), DUSP3 (gene 1845) (P51452 whole entry, looked up): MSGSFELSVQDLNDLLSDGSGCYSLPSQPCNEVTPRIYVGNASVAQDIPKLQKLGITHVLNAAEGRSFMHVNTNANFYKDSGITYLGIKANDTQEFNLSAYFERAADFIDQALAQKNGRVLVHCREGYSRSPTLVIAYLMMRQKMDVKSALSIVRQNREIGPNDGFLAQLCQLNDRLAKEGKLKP
# In short: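 Cell-free assay with recombinant human DUSP3 and fluorogenic substrate, read by fluorescence intensity. Primary screen ran duplicate at 25 uM; actives followed up in concentration series; loss of signal versus DMSO scored.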
# [3] = target: human Ephrin type-A Receptor 1 (EphA1), EPHA1 (gene 2041) (UniProt P21709); experiment: NVS_ENZ_hEphA1: NovaScreen (NVS) Enzymatic Assay for human Ephrin type-A Receptor 1 (EphA1) (AID 2283158; active = hit-call score of the fitted dose curve at least 0.9, where 1 is the maximum;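 note: activity is signal loss versus DMSO meaning EphA1 kinase inhibition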)
# Sequence of human Ephrin type-A Receptor 1 (EphA1), EPHA1 (gene 2041) (P21709 whole entry, looked up): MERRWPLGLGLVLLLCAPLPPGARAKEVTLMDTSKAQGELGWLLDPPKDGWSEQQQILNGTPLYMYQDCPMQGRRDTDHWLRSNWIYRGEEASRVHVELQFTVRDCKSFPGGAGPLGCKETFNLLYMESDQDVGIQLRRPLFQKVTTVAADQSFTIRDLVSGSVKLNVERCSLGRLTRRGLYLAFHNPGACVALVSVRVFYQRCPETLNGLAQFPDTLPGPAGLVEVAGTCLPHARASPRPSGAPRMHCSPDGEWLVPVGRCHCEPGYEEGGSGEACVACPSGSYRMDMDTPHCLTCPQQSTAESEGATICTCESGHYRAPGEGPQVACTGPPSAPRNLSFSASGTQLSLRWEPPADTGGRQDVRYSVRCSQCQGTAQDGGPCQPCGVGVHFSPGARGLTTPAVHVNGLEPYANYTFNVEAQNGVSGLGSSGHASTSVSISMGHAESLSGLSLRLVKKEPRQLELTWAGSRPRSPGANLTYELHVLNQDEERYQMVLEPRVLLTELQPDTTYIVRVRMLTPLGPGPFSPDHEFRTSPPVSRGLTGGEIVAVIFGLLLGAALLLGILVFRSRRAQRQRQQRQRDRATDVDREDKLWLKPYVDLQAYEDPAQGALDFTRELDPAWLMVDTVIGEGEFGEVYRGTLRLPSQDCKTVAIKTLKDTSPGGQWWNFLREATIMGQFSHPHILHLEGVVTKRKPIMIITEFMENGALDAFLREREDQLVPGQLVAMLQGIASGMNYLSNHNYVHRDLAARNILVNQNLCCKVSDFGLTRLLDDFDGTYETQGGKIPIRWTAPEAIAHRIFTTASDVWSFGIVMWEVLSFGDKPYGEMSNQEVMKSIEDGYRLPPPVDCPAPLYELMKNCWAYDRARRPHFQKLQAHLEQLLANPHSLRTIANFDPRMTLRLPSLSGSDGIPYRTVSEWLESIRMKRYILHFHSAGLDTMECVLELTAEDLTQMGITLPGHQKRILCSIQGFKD
# In short: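 Cell-free enzymatic assay with recombinant EphA1 and fluorescent substrate; product separated by electrophoretic mobility shift, fluorescence intensity read 1 hour after dosing. Loss of signal versus DMSO baseline; primary duplicate screen at 25 uM, actives followed to 50 uM top concentration.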
# [4] = read-out: Monokine induced gamma interferon (MIG), CXCL9 (gene 4283); experiment: BSK_SAg_MIG: BioMAP Diversity Plus: SAg Assay for Monokine induced gamma interferon (MIG) Biomarker Activity (AID 2283092); details: primary human HUVEC with PBMC; actives raise or lower the signal
# In short: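 Values reflect bidirectional fitting of ELISA-measured MIG against DMSO vehicle, taken 24 h after dosing of a co-culture of human umbilical vein endothelial cells and peripheral blood mononuclear cells.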
# [5] = BSK_SAg_PBMCCytotoxicity: PBMC Cytotoxicity Assessment in the BioMAP Diversity Plus: SAg Assay (AID 2283093); details: primary human HUVEC with PBMC;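 note: PBMC viability measured as Alamar Blue reduction fluorescence at 546/580 nm; fitted both ways against DMSO so a hit may be loss or gain of signal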;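 for AC50: PBMC superantigen activated with SEB plus TSST-1 one hour after compound addition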
# In short: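 HUVEC/PBMC co-culture; PBMC exposed to chemical 1 h before SEB and TSST-1 activation (20 ng/mL each), incubated 90 h, then Alamar Blue 6 h, fluorescence 546/580 nm. Bidirectional fit versus DMSO baseline.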
# [6] = BSK_SAg_Proliferation: Cell Proliferation Assessment in the BioMAP Diversity Plus: SAg Assay (AID 2283095); details: primary human HUVEC with PBMC;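 note: relative cell number as total protein by SRB absorbance in sub-confluent culture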
# In short: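 Cells (endothelium plus PBMC, human primary) were dosed with chemical, cultured 96 h, fixed in 10% TCA and stained with 0.1% SRB. Absorbance at 560 nm gave relative protein, fitted bidirectionally relative to DMSO.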
# [7] = BSK_SAg_SRB: Viability Assessment in the BioMAP Diversity Plus: SAg Assay (AID 2283096); details: primary human HUVEC with PBMC;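 note: cells read one day after compound addition; hits may be either gain or loss of signal compared with DMSO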
# In short: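 Human umbilical vein endothelial cells co-cultured with PBMC, read 24 h after compound dosing. Total protein measured by sulforhodamine B staining (0.1% SRB after 10% TCA fixation, absorbance 560 nm); bidirectional fit versus DMSO baseline.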
# [8] = target: Cytochrome P450 2C19 (Homo sapiens) (UniProt P33261); experiment: NVS_ADME_hCYP2C19: NovaScreen (NVS) CYP450-related Enzyme Activity (ADME) Assay for human CYP2C19 (AID 2283113; active = hit-call score of the fitted dose curve at least 0.9, where 1 is the maximum;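 note: potency for inhibition seen as loss of fluorescent signal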)
# In short: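 Cell-free assay of recombinant human CYP2C19 expressed in insect cells, with a fluorogenic substrate; fluorescence intensity read 1 hour after dosing. Loss of signal relative to acetonitrile negative control indicates inhibition. Primary screen at 10 uM in duplicate, then concentration series.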
# [9] = target: human CYP2D6, CYP2D6 (gene 1565) (UniProt P10635); experiment: NVS_ADME_hCYP2D6: NovaScreen (NVS) CYP450-related Enzyme Activity (ADME) Assay for human CYP2D6 (AID 2283107; active = hit-call score of the fitted dose curve at least 0.9, where 1 is the maximum)
# Sequence of human CYP2D6, CYP2D6 (gene 1565) (P10635 whole entry, looked up): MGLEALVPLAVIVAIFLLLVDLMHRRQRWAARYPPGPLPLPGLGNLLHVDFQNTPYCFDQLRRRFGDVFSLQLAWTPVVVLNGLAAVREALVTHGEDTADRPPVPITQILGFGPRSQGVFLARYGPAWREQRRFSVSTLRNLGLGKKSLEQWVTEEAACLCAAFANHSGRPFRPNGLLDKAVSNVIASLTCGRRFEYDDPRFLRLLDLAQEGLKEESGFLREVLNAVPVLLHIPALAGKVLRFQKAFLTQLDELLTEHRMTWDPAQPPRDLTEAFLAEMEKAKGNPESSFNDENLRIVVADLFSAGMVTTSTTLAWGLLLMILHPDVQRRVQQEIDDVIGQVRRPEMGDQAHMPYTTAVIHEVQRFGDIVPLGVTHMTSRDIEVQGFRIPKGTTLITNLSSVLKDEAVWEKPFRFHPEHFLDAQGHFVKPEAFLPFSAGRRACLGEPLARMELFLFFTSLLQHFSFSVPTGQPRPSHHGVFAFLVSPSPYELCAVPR
# In short: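 Cell-free assay using recombinant enzyme expressed in insect cells, with fluorescence-intensity readout of enzyme activity 1 hour after chemical dosing. Loss of signal versus acetonitrile negative control indicates inhibition. Primary screen ran in duplicate at 10 uM; actives were retested in concentration series.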
# [10] = target: rat CYP2A1, Cyp2a1 (gene 24894) (UniProt P11711); experiment: NVS_ADME_rCYP2A1: NovaScreen (NVS) CYP450-related Enzyme Activity (ADME) Assay for rat CYP2A1 (AID 2283114)
# In short: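 Recombinant rat CYP2A1, cell-free, fluorogenic substrate turnover read by fluorescence intensity 0.75 h after dosing. Primary screen at 10 uM in duplicate; actives rerun as concentration-response up to 20 uM; loss of signal versus acetonitrile control.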
# [11] = target: human Esterase Plasma (ES), BCHE (gene 590) (UniProt P06276); experiment: NVS_ENZ_hES: NovaScreen (NVS) Enzymatic Assay for human Esterase Plasma (ES) (AID 2283157; active = hit-call score of the fitted dose curve at least 0.9, where 1 is the maximum)
# Sequence of human Esterase Plasma (ES), BCHE (gene 590) (P06276 whole entry, looked up): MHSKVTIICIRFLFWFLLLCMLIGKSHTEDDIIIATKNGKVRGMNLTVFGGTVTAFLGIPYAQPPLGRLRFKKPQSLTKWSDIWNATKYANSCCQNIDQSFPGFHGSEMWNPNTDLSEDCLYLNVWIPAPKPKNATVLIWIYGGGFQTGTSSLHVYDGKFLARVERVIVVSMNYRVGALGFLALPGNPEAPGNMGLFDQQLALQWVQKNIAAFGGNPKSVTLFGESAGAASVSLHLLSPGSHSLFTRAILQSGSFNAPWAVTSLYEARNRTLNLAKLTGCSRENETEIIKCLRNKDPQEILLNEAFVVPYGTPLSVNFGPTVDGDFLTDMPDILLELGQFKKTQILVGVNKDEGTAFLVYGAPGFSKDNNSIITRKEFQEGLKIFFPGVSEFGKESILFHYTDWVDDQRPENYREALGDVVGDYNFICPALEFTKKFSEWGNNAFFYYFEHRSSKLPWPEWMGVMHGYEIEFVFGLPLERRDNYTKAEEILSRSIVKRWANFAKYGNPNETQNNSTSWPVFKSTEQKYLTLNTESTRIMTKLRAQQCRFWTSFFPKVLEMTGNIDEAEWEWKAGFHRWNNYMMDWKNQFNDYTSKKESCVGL
# In short: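 Esterase from human plasma, cell-free, colorimetric absorbance read 0.25 h after dosing. Screened at 25 uM in duplicate, with threshold-passing chemicals run in concentration-response up to 50 uM; loss of signal fitted versus DMSO.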
# [12] = target: human Caspase 5 (CASP5), CASP5 (gene 838) (UniProt P51878); experiment: NVS_ENZ_hCASP5: NovaScreen (NVS) Enzymatic Assay for human Caspase 5 (CASP5) (AID 2283137; active = hit-call score of the fitted dose curve at least 0.9, where 1 is the maximum)
# Sequence of human Caspase 5 (CASP5), CASP5 (gene 838) (P51878 whole entry, looked up): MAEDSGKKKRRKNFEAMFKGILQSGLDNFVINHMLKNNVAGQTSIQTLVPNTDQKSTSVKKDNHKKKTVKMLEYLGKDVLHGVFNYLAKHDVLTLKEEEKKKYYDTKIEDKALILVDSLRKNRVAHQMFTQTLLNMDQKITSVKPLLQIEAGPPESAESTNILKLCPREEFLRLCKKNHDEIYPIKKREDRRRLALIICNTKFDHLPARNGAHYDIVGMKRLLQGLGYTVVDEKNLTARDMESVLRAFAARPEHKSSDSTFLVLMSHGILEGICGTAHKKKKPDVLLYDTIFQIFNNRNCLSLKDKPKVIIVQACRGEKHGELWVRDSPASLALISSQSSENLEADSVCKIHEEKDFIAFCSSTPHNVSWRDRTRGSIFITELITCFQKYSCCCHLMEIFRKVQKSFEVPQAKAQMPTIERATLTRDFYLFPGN
# In short: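 E. coli-derived enzyme, cell-free, 2 h incubation, fluorescence intensity. 25 uM duplicate single-point; hits → concentration series to 50 uM. DMSO baseline, positive/negative controls on every plate.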
# [13] = target: human CYP19A1, CYP19A1 (gene 1588) (UniProt P11511); experiment: NVS_ADME_hCYP19A1: NovaScreen (NVS) CYP450-related Enzyme Activity (ADME) Assay for human CYP19A1 (AID 2283098; active = hit-call score of the fitted dose curve at least 0.9, where 1 is the maximum;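 for AC50: potency for inhibitors seen as loss of fluorescent enzyme signal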)
# Sequence of human CYP19A1, CYP19A1 (gene 1588) (P11511 whole entry, looked up): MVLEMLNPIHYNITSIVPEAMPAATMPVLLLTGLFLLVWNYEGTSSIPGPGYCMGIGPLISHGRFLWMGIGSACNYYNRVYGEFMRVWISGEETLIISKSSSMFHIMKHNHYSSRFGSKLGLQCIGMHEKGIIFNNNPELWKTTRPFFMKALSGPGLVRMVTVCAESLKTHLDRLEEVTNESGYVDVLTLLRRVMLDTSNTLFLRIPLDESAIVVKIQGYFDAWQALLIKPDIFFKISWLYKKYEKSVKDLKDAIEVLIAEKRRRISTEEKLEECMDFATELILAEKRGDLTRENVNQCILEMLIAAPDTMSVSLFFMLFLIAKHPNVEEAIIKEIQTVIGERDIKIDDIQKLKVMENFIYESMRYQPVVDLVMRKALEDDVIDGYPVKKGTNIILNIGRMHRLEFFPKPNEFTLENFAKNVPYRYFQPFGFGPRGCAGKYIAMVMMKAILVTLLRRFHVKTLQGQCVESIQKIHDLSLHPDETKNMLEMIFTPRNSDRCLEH
# In short: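 Recombinant enzyme in a cell-free format, read 0.5 h after dosing by fluorescence from a fluorogenic substrate. Loss of signal was fitted against acetonitrile as baseline. Primary screen in duplicate at 10 uM, actives then tested in concentration series.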
# [14] = target: rat CYP2A2, Cyp2a2 (gene 24895) (UniProt P15149); experiment: NVS_ADME_rCYP2A2: NovaScreen (NVS) CYP450-related Enzyme Activity (ADME) Assay for rat CYP2A2 (AID 2283116; active = hit-call score of the fitted dose curve at least 0.9, where 1 is the maximum)
# Sequence of rat CYP2A2, Cyp2a2 (gene 24895) (P15149 whole entry, looked up): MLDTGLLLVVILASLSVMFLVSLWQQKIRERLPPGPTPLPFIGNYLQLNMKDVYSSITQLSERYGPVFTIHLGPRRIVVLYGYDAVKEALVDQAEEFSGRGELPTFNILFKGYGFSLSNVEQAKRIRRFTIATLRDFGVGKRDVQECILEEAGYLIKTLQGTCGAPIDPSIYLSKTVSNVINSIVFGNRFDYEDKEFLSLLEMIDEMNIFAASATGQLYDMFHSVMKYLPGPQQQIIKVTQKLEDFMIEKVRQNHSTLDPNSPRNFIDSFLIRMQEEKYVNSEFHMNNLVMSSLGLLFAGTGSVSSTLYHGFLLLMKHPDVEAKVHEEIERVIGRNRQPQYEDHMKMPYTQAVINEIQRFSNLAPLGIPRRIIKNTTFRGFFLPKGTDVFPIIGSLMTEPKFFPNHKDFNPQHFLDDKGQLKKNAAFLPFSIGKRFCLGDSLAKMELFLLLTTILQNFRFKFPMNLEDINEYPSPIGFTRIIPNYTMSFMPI
# In short: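 Cell-free recombinant rat CYP2A2 activity with fluorogenic substrate, fluorescence read 0.2 h after dosing. Chemicals screened at 10 uM in duplicate, hits then run in concentration-response up to 20 uM; signal loss versus acetonitrile baseline.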
# [15] = target: Cytochrome P450 3A4 (Homo sapiens) (UniProt P08684); experiment: NVS_ADME_hCYP3A4: NovaScreen (NVS) CYP450-related Enzyme Activity (ADME) Assay for human CYP3A4 (AID 2283110; active = hit-call score of the fitted dose curve at least 0.9, where 1 is the maximum)
# In short: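 Cell-free recombinant enzyme expressed in insect cells; fluorescent substrate turnover read after 0.33 h, acetonitrile as negative control. Primary screen in duplicate at 10 uM, actives then tested in concentration series.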
# [16] = target: human CYP2C9, CYP2C9 (gene 1559) (UniProt P11712); experiment: NVS_ADME_hCYP2C9: NovaScreen (NVS) CYP450-related Enzyme Activity (ADME) Assay for human CYP2C9 (AID 2283108; active = hit-call score of the fitted dose curve at least 0.9, where 1 is the maximum)
# Sequence of human CYP2C9, CYP2C9 (gene 1559) (P11712 whole entry, looked up): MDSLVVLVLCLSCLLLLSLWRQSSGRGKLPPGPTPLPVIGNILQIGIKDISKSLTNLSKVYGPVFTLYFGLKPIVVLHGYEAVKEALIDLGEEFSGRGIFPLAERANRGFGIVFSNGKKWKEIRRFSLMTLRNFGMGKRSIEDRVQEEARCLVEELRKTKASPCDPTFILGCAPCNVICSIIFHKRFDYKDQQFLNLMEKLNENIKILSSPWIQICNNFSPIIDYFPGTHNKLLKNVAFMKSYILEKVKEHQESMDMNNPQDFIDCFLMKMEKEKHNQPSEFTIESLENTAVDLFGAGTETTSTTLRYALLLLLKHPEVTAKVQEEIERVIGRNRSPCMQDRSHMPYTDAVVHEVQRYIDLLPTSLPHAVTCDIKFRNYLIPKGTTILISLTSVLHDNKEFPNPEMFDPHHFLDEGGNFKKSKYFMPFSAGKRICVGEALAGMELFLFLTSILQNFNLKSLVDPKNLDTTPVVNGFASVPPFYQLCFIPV
# In short: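 Recombinant human CYP2C9 expressed in SF9 cells, fluorogenic substrate, fluorescence read 0.75 h after dosing. Chemicals first run in duplicate at 10 uM, with actives followed in concentration series; loss of signal versus acetonitrile baseline.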
structure (smiles),measurement,setting,value
CCOCCOCCOCC,outcome,[1],inactive
NC(=S)NNC(N)=S,AC50,[2],4.96 µM (active)
OCCCCC(O)CO (configuration not stated),AC50,[3],5.49 µM (active)
CN(C)C(=S)SC(=S)N(C)C,outcome,[4],inactive
same,AC50,[5],1.25 µM (active)
same,AC50,[6],0.0189 µM (active)
same,outcome,[7],inactive
same,AC50,[8],1.03 µM (active)
same,AC50,[2],0.326 µM (active)
CC(=O)C(C)O (configuration not stated),AC50,[9],5 µM (active)
same,outcome,[3],inactive
C=Cc1ccc(C)cc1,outcome,[10],inactive
CC(C)(C)CC(C)(C)c1ccc(OCCOCC[N+](C)(C)Cc2ccccc2)cc1,AC50,[4],6.44 µM (active)
same,AC50,[5],3.23 µM (active)
same,AC50,[6],0.773 µM (active)
same,AC50,[7],8.46 µM (active)
same,AC50,[11],0.791 µM (active)
CC(C)(N=C=O)c1cccc(C(C)(C)N=C=O)c1,outcome,[4],inactive
same,outcome,[6],inactive
same,outcome,[7],inactive
same,outcome,[1],inactive
same,outcome,[3],inactive
O=C1c2ccccc2C(=O)c2c(O)ccc(O)c21,outcome,[4],inactive
same,AC50,[5],14.4 µM (active)
same,AC50,[6],16.5 µM (active)
same,outcome,[7],inactive
same,AC50,[12],7.12 µM (active)
same,AC50,[1],25 µM (active)
CS(C)=O,outcome,[13],inactive
COCCOC(=O)c1ccccc1C(=O)OCCOC,AC50,[11],18.6 µM (active)
same,outcome,[3],inactive
CC1(C)C(=O)N(Cl)C(=O)N1Br,AC50,[14],5.02 µM (active)
O=C1OC[C@H](Cc2cccc(O)c2)[C@H]1Cc1cccc(O)c1,outcome,[4],inactive
same,outcome,[5],inactive
same,outcome,[6],inactive
same,outcome,[7],inactive
same,AC50,[8],0.686 µM (active)
CCCCCCC(=O)c1ccccc1,AC50,[13],5.7 µM (active)
Cc1ncc([N+](=O)[O-])n1CCO,AC50,[3],11.7 µM (active)
Cc1cc(CCC(=O)OCCOCCOCCOC(=O)CCc2cc(C)c(O)c(C(C)(C)C)c2)cc(C(C)(C)C)c1O,outcome,[4],inactive
same,AC50,[5],25.2 µM (active)
same,AC50,[6],25.3 µM (active)
same,AC50,[7],32.2 µM (active)
same,AC50,[8],2.45 µM (active)
Oc1c(Cl)cc(Cl)c(Cl)c1Cc1c(O)c(Cl)cc(Cl)c1Cl,AC50,[4],8.51 µM (active)
same,AC50,[5],12.9 µM (active)
same,AC50,[6],4.05 µM (active)
same,AC50,[7],15.6 µM (active)
same,AC50,[12],2.9 µM (active)
same,AC50,[1],1.21 µM (active)
CCCCOC(=O)CCCCCCCC(=O)OCCCC,outcome,[4],inactive
same,outcome,[5],inactive
same,outcome,[6],inactive
same,outcome,[7],inactive
same,AC50,[15],3.8 µM (active)
same,outcome,[2],inactive
COc1cc(Cl)c(OC)cc1N,outcome,[4],inactive
same,outcome,[5],inactive
same,outcome,[6],inactive
same,outcome,[7],inactive
same,AC50,[9],0.992 µM (active)
same,outcome,[16],inactive
